# Measurements taken from PubChem BioAssay (NCI).
# Compounds without any hit were thinned out: in the full panel of roughly 79,000, 15% have a hit. Active and inactive are the calls of the source. Rule as the data show it: active = growth inhibition above about 70%; inactive = the rest.
# How the values were obtained:
# [1] = NCI Yeast Anticancer Drug Screen. Data for the rad50 strain (AID 155);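 also: 0% = growth of vehicle-only cultures of the same strain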; details: S. cerevisiae rad50 strain growth inhibition, hits give high values
# Procedure, shortened: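 Yeast carrying a defined DNA repair defect were exposed to test compounds, and growth was compared with vehicle-treated controls to give percent inhibition.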
# [2] = NCI Yeast Anticancer Drug Screen. Data for the mec2-1 strain (AID 157); details: S. cerevisiae mec2-1 strain, hits give high values
# Procedure, shortened: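 Each compound was tested on mec2-1 yeast, a strain altered in DNA damage repair or cell cycle control. Growth inhibition is reported relative to vehicle.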
# [3] = NCI Yeast Anticancer Drug Screen. Data for the sgs1 mgt1 strain (AID 161);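 also: 0% = growth of cultures given vehicle only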; details: S. cerevisiae sgs1 mgt1 strain, hits give high values
# Procedure, shortened: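 Inhibition of yeast growth, normalised to vehicle-treated controls, is reported for a strain bearing genetic alterations in DNA damage repair.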
# [4] = NCI Yeast Anticancer Drug Screen. Data for the cln2 rad14 strain (AID 165);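 also: 0% = growth equal to vehicle treated cultures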; details: S. cerevisiae cln2 rad14 strain, hits give high values
# Procedure, shortened: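 Test compounds were added to cln2 rad14 yeast cultures; inhibition of growth was then determined by comparison with vehicle treatment.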
# [5] = NCI Yeast Anticancer Drug Screen. Data for the bub3 strain (AID 167); details: S. cerevisiae bub3 mutant strain, hits give high values
# Procedure, shortened: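 Compounds were applied to a genetically altered yeast strain carrying a cell-cycle control defect. Growth inhibition was scored against vehicle-treated controls.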
# [6] = NCI Yeast Anticancer Drug Screen. Data for the mlh1 rad18 strain (AID 175); details: S. cerevisiae mlh1 rad18 strain growth inhibition, hits give high values
# Procedure, shortened: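 Inhibition values reflect reduced growth of mutant yeast versus vehicle-treated controls following compound exposure; the mutations affect DNA damage repair.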
# [7] = at 5.0 µM (retest, dose inferred, filed as 0.5)
# [8] = at 50.0 µM (retest, dose inferred, filed as 5.0)
Structure (SMILES),"growth inhibition [1, 7]","growth inhibition [1, 8]",growth inhibition ([1]; at 50.0 µM),"growth inhibition [2, 7]","growth inhibition [2, 8]",growth inhibition ([2]; at 50.0 µM),"growth inhibition [3, 7]","growth inhibition [3, 8]",growth inhibition ([3]; at 50.0 µM),"growth inhibition [4, 7]","growth inhibition [4, 8]",growth inhibition ([4]; at 50.0 µM),"growth inhibition [5, 7]","growth inhibition [5, 8]",growth inhibition ([5]; at 50.0 µM),"growth inhibition [6, 7]","growth inhibition [6, 8]",growth inhibition ([6]; at 50.0 µM)
CC(=O)Nc1ccc(-c2cnc3ccccc3c2)cc1,5% (inactive),29% (inactive),14.2% (inactive),-13% (inactive),15% (inactive),6.2% (inactive),8% (inactive),18% (inactive),4.25% (inactive),-5% (inactive),-6% (inactive),36.5% (inactive),-5% (inactive),-1% (inactive),11.2% (inactive),17% (inactive),29% (inactive),9.15% (inactive)
CCN(C(=O)O)c1ccc(/C=C/c2ccnc3ccccc23)cc1,4% (inactive),94% (active),2.4% (inactive),-16% (inactive),96% (active),-17.9% (inactive),5% (inactive),96% (active),40.1% (inactive),-26% (inactive),91% (active),-0.1% (inactive),-17% (inactive),95% (active),23% (inactive),-7% (inactive),91% (active),29.4% (inactive)
Nc1ccc(S(=O)(=O)Nc2nc3ccccc3nc2N2CCCCCC2)cc1,30% (inactive),79% (active),43.5% (inactive),30% (inactive),87% (active),48.1% (inactive),36% (inactive),92% (active),82.2% (active),40% (inactive),92% (active),82.5% (active),44% (inactive),95% (active),85.2% (active),39% (inactive),90% (active),85.6% (active)
O=[N+]([O-])c1cc(Cl)c(Cl)cc1NS(=O)(=O)c1ccccc1,17% (inactive),45% (inactive),29.1% (inactive),-8% (inactive),51% (inactive),49.5% (inactive),7% (inactive),58% (inactive),39.4% (inactive),25% (inactive),84% (active),54.5% (inactive),9% (inactive),57% (inactive),40.4% (inactive),10% (inactive),76% (active),71.2% (active)
